Most compounds without a hit are left out; they make up all but 1.9% or so of the library.
PABP polyA inh: PABP-poly(A) binding inhibition; inhibition, % at 35 µM; AID 2014; PABP-poly(A) RNA binding, fluorescence polarization; 290,000 tested, 1% active;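 note: calls also rest on retests at 20 µM and on dose response follow-up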
PABP1 MLLE inh: inhibitors of microRNA-mediated deadenylation, human PABP1 MLLE binding; P11940; GST-MLLE / FITC-PAM2 fluorescence polarization; inhibition, % at 20 µM; 360,000 tested, 0.36% active; AID 588489; in the data active = inhibition above about 35%, passing the limit was not always enough;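 note: plate controls were DMSO wells with GST-MLLE for no effect and wells lacking GST-MLLE protein for full effect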
eIF4H FP inh: inhibitors of RNA binding by human eIF4H; Q15056; AID 2012; inhibition, % at 35 µM; eIF4H fluorescence polarization binding assay; 290,000 tested, 0.94% active;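 note: calls also rest on retests at 20 µM and on dose response follow-up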
PERK inhibitor: blocks human PERK kinase; Q9NZJ5; CHO PERK-DD fusion, SEAP luminescence translation reporter; inhibition, % at 5.6 µM; 220,000 tested, 0.17% active;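 active = inhibition above the mean inhibition of all tested compounds plus 3 SD, set separately per screening campaign, cut at about 2.9% in these data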;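 note: PERK kinase domain activated by AP20187 dimerizer at 100 nM; 0% = DMSO with dimerizer and 100% = rapamycin at 8.4 µM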
Target sequence (Q9NZJ5 whole entry, looked up, the tested form may be a part): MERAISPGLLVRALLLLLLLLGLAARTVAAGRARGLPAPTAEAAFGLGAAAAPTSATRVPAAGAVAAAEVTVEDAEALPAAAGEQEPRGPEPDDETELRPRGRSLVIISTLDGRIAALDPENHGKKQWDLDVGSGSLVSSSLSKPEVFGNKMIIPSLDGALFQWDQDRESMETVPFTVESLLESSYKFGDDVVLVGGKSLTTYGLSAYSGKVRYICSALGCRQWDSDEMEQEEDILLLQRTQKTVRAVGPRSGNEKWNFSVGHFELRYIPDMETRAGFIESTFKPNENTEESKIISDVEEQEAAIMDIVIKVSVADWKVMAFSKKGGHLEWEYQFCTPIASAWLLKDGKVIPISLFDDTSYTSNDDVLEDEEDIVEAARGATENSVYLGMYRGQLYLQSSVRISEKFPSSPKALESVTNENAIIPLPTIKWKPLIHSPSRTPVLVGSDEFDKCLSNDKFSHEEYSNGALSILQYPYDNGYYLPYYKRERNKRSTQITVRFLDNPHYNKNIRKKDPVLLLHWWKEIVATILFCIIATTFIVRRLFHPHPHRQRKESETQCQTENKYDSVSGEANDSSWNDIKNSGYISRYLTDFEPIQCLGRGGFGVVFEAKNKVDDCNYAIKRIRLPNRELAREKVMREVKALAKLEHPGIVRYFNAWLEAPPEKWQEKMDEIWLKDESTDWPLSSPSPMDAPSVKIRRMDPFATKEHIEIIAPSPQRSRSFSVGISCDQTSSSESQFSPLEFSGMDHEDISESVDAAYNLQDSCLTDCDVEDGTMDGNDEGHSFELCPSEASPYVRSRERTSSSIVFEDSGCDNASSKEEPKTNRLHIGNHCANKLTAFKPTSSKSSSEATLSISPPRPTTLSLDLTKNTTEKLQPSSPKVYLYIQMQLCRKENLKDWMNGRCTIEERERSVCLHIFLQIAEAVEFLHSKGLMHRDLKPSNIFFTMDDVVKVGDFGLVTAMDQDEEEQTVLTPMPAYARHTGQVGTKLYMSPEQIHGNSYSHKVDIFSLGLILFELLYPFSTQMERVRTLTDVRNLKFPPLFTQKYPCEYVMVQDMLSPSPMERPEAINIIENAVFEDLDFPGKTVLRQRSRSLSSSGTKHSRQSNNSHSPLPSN
GRK2 aptamer HTS: human GRK2 inhibition via aptamer displacement. AID 488847. P25098. bead flow cytometry, FAM-aptamer displacement from GRK2. 330,000 tested, 0.59% active. inhibition of aptamer binding, % at 10 µM;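 active = inhibition of aptamer binding above 40%, roughly 3 SD of noise, on plates passing a quality check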;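 note: median bead fluorescence of bound FAM aptamer so fluorescent compounds give negative values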
Numbers without * were called inactive; ? = inconclusive; nt = not tested or not shown; + = active, no number. Unless noted, the rule behind the calls is not given here.

SMILES	PABP polyA inh	PABP1 MLLE inh	eIF4H FP inh	PERK inhibitor	GRK2 aptamer HTS
Fc1cccc(CN2CCN(c3nc4nonc4nc3NC3CC3)CC2)c1	77.2*	11.8	89.7*	1.1	0.0
Cc1[nH][nH]c(=O)c1N=Nc1ccc(S(N)(=O)=O)cc1	nt	3.5	nt	nt	0.0
O=C(O)c1cc(Cl)c2c(c1)[C@@H]1C=CC[C@@H]1[C@H](c1ccc(S(=O)(=O)N3CCOCC3)cc1)N2	4.1*	24.0	73.5*	1.2	4.0
O=C(NCCO)/C(=C\c1cccs1)NC(=O)c1cccs1	120.4*	-4.4	3.4	1.1	2.0
CCN(CC)C(=S)Nc1ccc(OC(F)F)cc1	2.6	-87.6	-6.5	1.4	3.0
CCN(CC)S(=O)(=O)c1ccc(Cl)c(NC(=O)COC(=O)/C=C/c2ccc(O)c(OC)c2)c1	-0.3	7.0	2.0	0.6	100.0*
COc1ccc(Cl)cc1NC(=S)Nc1ccccc1F	-1.2	40.9*	4.1	0.5	1.0
COc1ccccc1OCC(=O)NCCNC(=O)COc1ccccc1OC	-4.1	39.9*	-6.9	0.4	2.0
Clc1ccc2nc(-c3ccccc3)c(CC3CCCCC3)n2c1	nt	14.4	nt	nt	nt
CC1(C(=O)NCCC#N)CCN1C(=O)CC(c1ccccc1)c1ccccc1 (stereo not given)	nt	8.4	nt	nt	nt
CCCCNC(=O)c1cccnc1SCC(=O)Nc1ccccc1OC	2.1	6.9	-10.0	0.3	12.0
Cn1cc(Br)c(C(=O)NC2CCCCCC2)n1	3.1	3.9	80.0*	nt	4.0
O=C(NCCn1ccc2ccccc21)C1CCCCC1	6.0	-16.1	1.5	1.0	2.0
CCOC(=O)C1=C(C)Nc2ccc(C)cc2S1	-9.1	50.1*	3.8	0.3	0.0
COc1ccc(NC(=S)N/N=C/c2ccc(F)cc2)cc1OC	-6.8	45.2*	-6.3	-0.4	0.0
COc1ccc2[nH]c3c(NCCC4=CCCCC4)ncnc3c2c1	-0.4	-17.1	-4.3	1.6	nt
O=C(COC(=O)C1CC(=O)N(Cc2ccccc2)C1)c1ccc(F)cc1 (stereo not given)	1.2	7.7	2.5	0.2	0.0
Cc1nc2cc(NC(=O)N3CCN(c4ccccn4)CC3)ccc2o1	-9.3	-0.8	-6.0	0.2	0.0
CC(C)(CNS(=O)(=O)c1ccc2ccccc2c1)N1CCOCC1	nt	8.2	nt	nt	0.0
O=C(CSc1ccc(-c2ccco2)nn1)NCc1ccccc1	6.9*	31.7	97.2*	1.0	2.0
Cc1ccc(-c2nc3c(c(=O)[nH]c(=O)n3Cc3ccccc3)n2Cc2ccccc2)o1	-8.2	-12.9	-0.1	0.1	nt
Cc1ccc(-n2c(C)cc3c2CCCC3=O)cc1	21.4	41.6*	20.3	0.6	0.0
O=C(O)CCn1nnc(-c2cccs2)n1	8.7	-15.1	6.7	1.6	1.0
CCN(CC(=O)NCc1ccc(Cl)cc1)C(=O)/C=C/c1ccccc1	5.8	-5.2	2.6	nt	4.0
O=C(CCc1nnc2ccc(NCc3ccco3)nn12)Nc1ccccn1	43.1	13.5	88.2*	nt	10.0
SMILES	PABP polyA inh	PABP1 MLLE inh	eIF4H FP inh	PERK inhibitor	GRK2 aptamer HTS
CC(=O)Nc1ccc(-c2ccc3nnc(C)n3n2)cc1	-6.6	14.7	-8.8	0.6	0.0
O=C(/C=C/c1ccccc1)Nc1scc(-c2ccccc2)c1C(=O)O	-16.1	-6.0	-2.0	1.5	nt
N#CC(C#N)=Cc1cccn1-c1ccc(S(N)(=O)=O)cc1	54.4*	9.0	0.5*	-0.8	1.0
CC(C)(C)C(=O)N1CCC2CC1c1cc(Cl)ccc12 (stereo not given)	nt	-6.5	nt	nt	nt
COc1cccc(NC(=O)Nc2nnc([C@H]3C[C@H](O)[C@@H](CO)O3)s2)c1	nt	-6.7	nt	nt	nt
COc1ccc(CC(=O)Nc2ccc(S(=O)(=O)N3CCCCC3)cc2)cc1OC	-8.1	9.1	-6.4	nt	0.0
O=[N+]([O-])c1cc2c(cc1/C=N/n1c(-c3ccccc3)n[nH]c1=S)OCO2	24.7	-5.4	58.6*	1.8	1.0
CC1(C)C(=O)OC(C(=O)c2ccccc2)C(C)(C)C1=O (stereo not given)	7.4	-10.2	-17.0	0.1	0.0
O=S(=O)(Nc1ccccc1)c1cccc2nsnc12	31.4	10.0	71.2*	nt	18.0
CC[n+]1ccccc1/C=C/Nc1ccccc1	51.1*	-109.9	-2.1	1.0	0.0
Cc1ccc(S(=O)(=O)N2CCCCC2)cc1NC(=S)NC(=O)c1ccco1	-1.6	39.5*	-12.5	-1.7	1.0
COc1cc(Cl)c(C)cc1NC(=O)CSC1=NCCS1	nt	18.7	nt	nt	1.0
OC[C@H]1O[C@@H](n2cnc3c(Nc4ccccc4)ncnc32)[C@H](O)[C@@H]1O	116.4*	3.0	+	1.1	3.0
CN(C(=O)c1cccc(COc2ccc(Cl)cc2Cl)c1)c1ccccc1	102.3*	-2.4	-9.1	-0.1	3.0
CCCn1c(N)c(C(=O)CSc2nnc(-c3ccoc3C)n2C)c(=O)n(C)c1=O	nt	-2.2	nt	nt	3.0
CC(C)(C)[C@H]1CCC(=O)N([C@H](CSc2ccccc2)Cc2ccccc2)CC1	-3.4	16.3	-0.8	nt	0.0
O=C(Cc1ccc(F)cc1)Nc1nc(-c2ccc(F)c(F)c2)cs1	1.2	27.0	-6.9	nt	0.0
Cn1nc(OCC(=O)O)cc1C(F)(F)F	10.8	-3.4	-4.9	3.0*	0.0
COC(=O)c1c(C)c2c(C)cc3ccccn3c-2c1C(=O)OC	?	99.5	?	0.2	8.0
COc1ccc(NC(=O)CCc2nnc3ccc(NCc4ccco4)nn23)cc1	0.5	2.0	2.5	nt	2.0
O=C(CSc1nnc(NC(=O)C2CCC2)s1)Nc1ccccc1F	4.3	0.3	4.3	nt	3.0
O=C(COc1ccc(-n2cnnn2)cc1)Nc1cccc(Cl)c1Cl	4.9	-8.4	64.7*	nt	0.0
COc1cc(/C=C2\C(=N)N3N=C(S(C)(=O)=O)SC3=NC2=O)ccc1OCCOc1ccccc1C	64.9*	-3.0	88.4*	nt	2.0
NS(=O)(=O)c1cccc2c1c([N+](=O)[O-])cc1nc(O)c(O)nc12	nt	38.4*	nt	nt	3.0
Cc1ccc(NC(=O)COC(=O)C2CCN(c3ccc(C(F)(F)F)cn3)CC2)cc1	nt	-33.3	nt	nt	0.0
COc1ccc(Cl)cc1NC(=O)CN(C(=O)c1ccco1)C1CCCCC1	-2.0	35.6*	0.7	-0.8	3.0

Screening data: PubChem BioAssay, several laboratories
